# From article PMC7862700, “An all-to-all approach to the identification of sequence-specific readers for epigenetic DNA modifications on cytosine”
# Legend:
# Experiment in all cases: DAPPL (digital affinity profiling via proximity ligation, sequencing); 10 mM Tris-HCl pH 7.5, 50 mM NaCl, 1 mM DTT, 4% glycerol, room temperature, 30 min; GST-TFs on glutathione beads, 16-mer random dsDNA library, 0.1% formaldehyde crosslink after washing; high values mean tight binding
# FEV = biological target: T1, FEV (Homo sapiens, UniProt Q99581 1-238); conditions: protein: recombinant; tags: N-terminal GST; dsDNA, one strand shown
# T1 sequence: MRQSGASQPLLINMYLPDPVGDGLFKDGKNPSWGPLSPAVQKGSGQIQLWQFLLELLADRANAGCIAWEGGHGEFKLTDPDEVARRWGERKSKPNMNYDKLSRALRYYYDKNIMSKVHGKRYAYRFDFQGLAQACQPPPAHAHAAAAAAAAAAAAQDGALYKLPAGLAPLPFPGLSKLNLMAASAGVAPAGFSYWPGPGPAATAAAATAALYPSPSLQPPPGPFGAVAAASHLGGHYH
# Method in brief: (§1)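 The binding signal reported is, for every hexamer, its read frequency for a factor over its read frequency for the tag-only sample. Reads came from pools of yeast-expressed, GST-fused human transcription factors on glutathione beads, barcoded with DNA and mixed with that sample, which were incubated with 200 nmole of a random double-stranded 16-mer DNA library in Tris/NaCl/DTT/glycerol buffer at room temperature for 30 min. After washing, the pools were crosslinked with 0.1% formaldehyde, proximity-ligated with BsaI/T4 ligase for 1 h at 37 °C, PCR-amplified and sequenced on an Illumina NextSeq500.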
# ETV5 = ETV5 (Homo sapiens, UniProt P41161 1-510); conditions: protein: recombinant; tags: N-terminal GST; dsDNA, one strand shown
# Method in brief: as §1
# HSF1 = HSF1 (Homo sapiens, UniProt Q00613 1-529); conditions: protein: recombinant; tags: N-terminal GST; chain copies: 3; dsDNA, one strand shown
# Method in brief: as §1
# SPIC = biological target: T2, SPIC (Homo sapiens, UniProt Q8N5J4 1-248); conditions: protein: recombinant; tags: N-terminal GST; dsDNA, one strand shown
# T2 sequence: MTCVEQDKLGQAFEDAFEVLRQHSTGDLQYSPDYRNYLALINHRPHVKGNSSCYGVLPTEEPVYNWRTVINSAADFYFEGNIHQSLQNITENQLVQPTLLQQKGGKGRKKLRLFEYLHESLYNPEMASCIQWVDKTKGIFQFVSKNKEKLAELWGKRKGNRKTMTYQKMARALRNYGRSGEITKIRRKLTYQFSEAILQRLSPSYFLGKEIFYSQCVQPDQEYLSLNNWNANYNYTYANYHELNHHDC
# Method in brief: as §1
# ELF4 = ELF4 (Homo sapiens, UniProt Q99607 1-663); conditions: protein: recombinant; tags: N-terminal GST; dsDNA, one strand shown
# Method in brief: as §1
# ELK4 = biological target: T3, ELK4 (Homo sapiens, UniProt P28324-2 1-405); conditions: protein: recombinant; tags: N-terminal GST; dsDNA, one strand shown
# T3 sequence: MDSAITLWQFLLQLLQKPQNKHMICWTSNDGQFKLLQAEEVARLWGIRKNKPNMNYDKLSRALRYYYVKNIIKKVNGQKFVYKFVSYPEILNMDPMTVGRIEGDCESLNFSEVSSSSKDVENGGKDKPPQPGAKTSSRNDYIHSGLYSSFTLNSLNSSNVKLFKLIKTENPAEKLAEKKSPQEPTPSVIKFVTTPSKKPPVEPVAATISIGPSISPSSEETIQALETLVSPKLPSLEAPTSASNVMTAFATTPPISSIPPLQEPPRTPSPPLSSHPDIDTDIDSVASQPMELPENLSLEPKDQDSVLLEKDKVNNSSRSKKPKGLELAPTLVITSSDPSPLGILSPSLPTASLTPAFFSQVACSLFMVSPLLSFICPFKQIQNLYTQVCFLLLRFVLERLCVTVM
# Method in brief: as §1
# ETV2 = biological target: T4, ETV2 (Homo sapiens, UniProt O00321 1-342); conditions: protein: recombinant; tags: N-terminal GST; dsDNA, one strand shown
# T4 sequence: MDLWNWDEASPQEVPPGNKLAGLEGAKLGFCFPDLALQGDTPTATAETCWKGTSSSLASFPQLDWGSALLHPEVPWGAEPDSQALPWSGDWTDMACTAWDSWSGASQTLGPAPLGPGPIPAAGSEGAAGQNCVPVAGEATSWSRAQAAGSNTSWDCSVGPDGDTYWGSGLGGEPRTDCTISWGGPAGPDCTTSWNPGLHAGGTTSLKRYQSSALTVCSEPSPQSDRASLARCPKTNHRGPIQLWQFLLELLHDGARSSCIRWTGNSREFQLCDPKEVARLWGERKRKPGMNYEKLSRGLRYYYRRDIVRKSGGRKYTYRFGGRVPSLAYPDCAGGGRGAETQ
# Method in brief: as §1
# ELF3 = biological target: T5, ELF3 (Homo sapiens, UniProt P78545 1-371); conditions: protein: recombinant; tags: N-terminal GST; dsDNA, one strand shown
# T5 sequence: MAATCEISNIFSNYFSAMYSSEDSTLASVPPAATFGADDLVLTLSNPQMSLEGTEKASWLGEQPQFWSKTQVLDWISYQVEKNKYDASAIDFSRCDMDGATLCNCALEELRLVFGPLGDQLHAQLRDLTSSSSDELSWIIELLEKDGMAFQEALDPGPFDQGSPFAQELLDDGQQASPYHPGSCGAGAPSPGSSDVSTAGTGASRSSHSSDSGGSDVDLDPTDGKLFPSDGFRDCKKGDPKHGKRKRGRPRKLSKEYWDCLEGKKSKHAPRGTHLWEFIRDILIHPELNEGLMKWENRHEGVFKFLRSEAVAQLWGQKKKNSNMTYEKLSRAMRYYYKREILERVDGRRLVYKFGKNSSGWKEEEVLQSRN
# Method in brief: as §1
# CRX = CRX (Homo sapiens, UniProt O43186 1-299); conditions: protein: recombinant; tags: N-terminal GST; dsDNA, one strand shown
# Method in brief: as §1
# ETV1 = ETV1 (Homo sapiens, UniProt P50549 1-477); conditions: protein: recombinant; tags: N-terminal GST; dsDNA, one strand shown
# Method in brief: as §1
# ERF = biological target: T6, ERF (Homo sapiens, UniProt P50548 1-548); conditions: protein: recombinant; tags: N-terminal GST; dsDNA, one strand shown
# T6 sequence: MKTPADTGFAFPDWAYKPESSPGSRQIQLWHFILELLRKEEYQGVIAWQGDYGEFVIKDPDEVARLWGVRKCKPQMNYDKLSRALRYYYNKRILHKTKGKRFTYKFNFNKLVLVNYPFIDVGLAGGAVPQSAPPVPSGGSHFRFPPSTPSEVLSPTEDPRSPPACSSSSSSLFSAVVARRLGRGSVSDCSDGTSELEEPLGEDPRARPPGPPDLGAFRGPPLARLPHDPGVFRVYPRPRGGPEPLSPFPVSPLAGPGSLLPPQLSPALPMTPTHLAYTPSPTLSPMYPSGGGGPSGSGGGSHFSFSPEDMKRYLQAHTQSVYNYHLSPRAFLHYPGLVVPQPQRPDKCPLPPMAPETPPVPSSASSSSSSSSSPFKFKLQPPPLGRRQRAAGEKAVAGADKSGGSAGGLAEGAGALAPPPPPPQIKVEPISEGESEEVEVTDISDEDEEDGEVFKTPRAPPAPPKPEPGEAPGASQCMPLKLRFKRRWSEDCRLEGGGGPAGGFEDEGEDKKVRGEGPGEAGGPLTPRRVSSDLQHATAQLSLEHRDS
# Method in brief: as §1
# ETV3L = biological target: T7, ETV3L (Homo sapiens, UniProt Q6ZN32 1-361); conditions: protein: recombinant; tags: N-terminal GST; dsDNA, one strand shown
# T7 sequence: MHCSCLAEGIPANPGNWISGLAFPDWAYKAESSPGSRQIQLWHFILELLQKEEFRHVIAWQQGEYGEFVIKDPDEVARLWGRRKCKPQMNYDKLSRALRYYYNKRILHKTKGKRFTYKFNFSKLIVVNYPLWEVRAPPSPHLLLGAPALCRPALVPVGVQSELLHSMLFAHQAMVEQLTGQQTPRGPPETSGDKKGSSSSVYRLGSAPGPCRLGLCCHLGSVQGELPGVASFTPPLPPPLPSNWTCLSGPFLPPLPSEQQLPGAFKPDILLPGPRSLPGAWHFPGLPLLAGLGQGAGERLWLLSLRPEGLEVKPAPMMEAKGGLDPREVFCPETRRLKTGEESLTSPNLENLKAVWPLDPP
# Method in brief: as §1
# ETS2 = biological target: T8, ETS2 (Homo sapiens, UniProt P15036 1-469); conditions: protein: recombinant; tags: N-terminal GST; dsDNA, one strand shown
# T8 sequence: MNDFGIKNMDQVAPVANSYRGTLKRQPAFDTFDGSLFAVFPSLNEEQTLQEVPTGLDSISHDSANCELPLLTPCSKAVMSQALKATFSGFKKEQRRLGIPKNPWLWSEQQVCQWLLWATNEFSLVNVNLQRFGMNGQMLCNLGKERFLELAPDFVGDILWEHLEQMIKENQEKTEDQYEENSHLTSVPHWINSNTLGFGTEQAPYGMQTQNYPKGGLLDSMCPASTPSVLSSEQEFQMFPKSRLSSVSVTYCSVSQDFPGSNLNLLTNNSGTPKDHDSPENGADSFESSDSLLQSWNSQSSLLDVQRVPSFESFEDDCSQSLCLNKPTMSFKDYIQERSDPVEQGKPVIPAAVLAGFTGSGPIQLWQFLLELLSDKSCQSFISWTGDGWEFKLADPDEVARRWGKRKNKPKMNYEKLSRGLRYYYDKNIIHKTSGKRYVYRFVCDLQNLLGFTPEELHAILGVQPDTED
# Method in brief: as §1
# SPDEF = biological target: T9, SPDEF (Homo sapiens, UniProt O95238 1-335); conditions: protein: recombinant; tags: N-terminal GST; dsDNA, one strand shown
# T9 sequence: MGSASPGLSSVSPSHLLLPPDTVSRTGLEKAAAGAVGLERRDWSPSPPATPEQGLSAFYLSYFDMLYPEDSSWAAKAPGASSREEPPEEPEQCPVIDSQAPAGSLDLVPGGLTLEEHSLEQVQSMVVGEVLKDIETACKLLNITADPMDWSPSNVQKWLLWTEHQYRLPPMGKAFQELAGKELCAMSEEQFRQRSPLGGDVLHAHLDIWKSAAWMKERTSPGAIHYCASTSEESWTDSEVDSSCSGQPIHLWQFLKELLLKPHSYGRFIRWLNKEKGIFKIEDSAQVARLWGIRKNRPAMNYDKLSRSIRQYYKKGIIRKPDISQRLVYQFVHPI
# Method in brief: as §1
# ETV7 = biological target: T10, ETV7 (Homo sapiens, UniProt Q9Y603 1-341); conditions: protein: recombinant; tags: N-terminal GST; dsDNA, one strand shown
# T10 sequence: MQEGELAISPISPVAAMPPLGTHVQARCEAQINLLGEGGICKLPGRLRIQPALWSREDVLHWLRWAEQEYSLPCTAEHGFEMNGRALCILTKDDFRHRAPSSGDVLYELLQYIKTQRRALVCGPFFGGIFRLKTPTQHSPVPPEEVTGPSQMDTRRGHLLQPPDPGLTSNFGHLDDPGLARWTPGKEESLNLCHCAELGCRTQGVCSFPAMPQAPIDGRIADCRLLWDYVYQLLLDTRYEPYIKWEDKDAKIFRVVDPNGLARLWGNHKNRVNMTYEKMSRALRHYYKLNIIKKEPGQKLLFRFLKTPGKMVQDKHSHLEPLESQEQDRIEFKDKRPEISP
# Method in brief: as §1
# ELF5 = biological target: T11, ELF5 (Homo sapiens, UniProt Q9UKW6-2 1-255); conditions: protein: recombinant; tags: N-terminal GST; dsDNA, one strand shown
# T11 sequence: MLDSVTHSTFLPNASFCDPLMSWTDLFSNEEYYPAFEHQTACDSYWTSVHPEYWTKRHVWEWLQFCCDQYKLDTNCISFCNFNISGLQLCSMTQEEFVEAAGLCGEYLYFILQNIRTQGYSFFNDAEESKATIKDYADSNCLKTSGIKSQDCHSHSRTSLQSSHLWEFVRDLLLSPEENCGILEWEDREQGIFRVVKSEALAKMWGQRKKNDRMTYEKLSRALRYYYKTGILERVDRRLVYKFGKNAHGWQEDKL
# Method in brief: as §1
# ETV3 = biological target: T12, ETV3 (Homo sapiens, UniProt P41162-2 1-143); conditions: protein: recombinant; tags: N-terminal GST; dsDNA, one strand shown
# T12 sequence: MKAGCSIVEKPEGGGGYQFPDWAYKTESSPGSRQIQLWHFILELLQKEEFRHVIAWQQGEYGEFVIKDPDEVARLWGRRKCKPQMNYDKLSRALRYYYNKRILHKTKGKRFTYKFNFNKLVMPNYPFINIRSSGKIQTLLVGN
# Method in brief: as §1
# ETV6 = ETV6 (Homo sapiens, UniProt P41212 1-452); conditions: protein: recombinant; tags: N-terminal GST; dsDNA, one strand shown
# Method in brief: as §1
# ETV6, sequence (P41212 whole entry): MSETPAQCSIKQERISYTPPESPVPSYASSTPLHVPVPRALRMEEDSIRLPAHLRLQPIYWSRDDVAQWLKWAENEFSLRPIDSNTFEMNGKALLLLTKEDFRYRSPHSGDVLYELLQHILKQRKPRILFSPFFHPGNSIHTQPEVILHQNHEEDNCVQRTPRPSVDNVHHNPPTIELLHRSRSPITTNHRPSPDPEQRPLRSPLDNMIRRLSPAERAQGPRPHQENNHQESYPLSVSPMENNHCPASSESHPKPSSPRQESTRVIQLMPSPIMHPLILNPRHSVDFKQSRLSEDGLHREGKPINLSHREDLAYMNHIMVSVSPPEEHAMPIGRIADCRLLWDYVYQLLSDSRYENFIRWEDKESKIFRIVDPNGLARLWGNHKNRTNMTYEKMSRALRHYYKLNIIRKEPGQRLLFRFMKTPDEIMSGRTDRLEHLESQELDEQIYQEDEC
# ELF4, sequence (Q99607 whole entry): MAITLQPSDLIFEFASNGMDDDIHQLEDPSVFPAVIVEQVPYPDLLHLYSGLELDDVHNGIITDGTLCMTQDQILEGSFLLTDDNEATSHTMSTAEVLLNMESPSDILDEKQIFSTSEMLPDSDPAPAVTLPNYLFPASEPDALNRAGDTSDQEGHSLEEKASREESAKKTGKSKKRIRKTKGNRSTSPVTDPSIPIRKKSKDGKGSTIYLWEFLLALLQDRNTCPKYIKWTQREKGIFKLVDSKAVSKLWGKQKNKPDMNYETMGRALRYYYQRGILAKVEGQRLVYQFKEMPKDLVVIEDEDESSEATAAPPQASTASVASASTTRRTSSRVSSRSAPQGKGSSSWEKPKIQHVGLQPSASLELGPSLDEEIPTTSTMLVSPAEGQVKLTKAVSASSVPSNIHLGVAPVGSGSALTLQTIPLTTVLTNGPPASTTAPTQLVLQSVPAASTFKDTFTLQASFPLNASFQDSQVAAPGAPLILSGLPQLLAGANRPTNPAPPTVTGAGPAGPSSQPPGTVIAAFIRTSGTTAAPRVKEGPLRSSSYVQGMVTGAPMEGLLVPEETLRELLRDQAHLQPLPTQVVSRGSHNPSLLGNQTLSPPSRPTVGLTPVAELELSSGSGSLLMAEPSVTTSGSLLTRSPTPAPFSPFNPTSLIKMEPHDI
# ETV1, sequence (P50549 whole entry): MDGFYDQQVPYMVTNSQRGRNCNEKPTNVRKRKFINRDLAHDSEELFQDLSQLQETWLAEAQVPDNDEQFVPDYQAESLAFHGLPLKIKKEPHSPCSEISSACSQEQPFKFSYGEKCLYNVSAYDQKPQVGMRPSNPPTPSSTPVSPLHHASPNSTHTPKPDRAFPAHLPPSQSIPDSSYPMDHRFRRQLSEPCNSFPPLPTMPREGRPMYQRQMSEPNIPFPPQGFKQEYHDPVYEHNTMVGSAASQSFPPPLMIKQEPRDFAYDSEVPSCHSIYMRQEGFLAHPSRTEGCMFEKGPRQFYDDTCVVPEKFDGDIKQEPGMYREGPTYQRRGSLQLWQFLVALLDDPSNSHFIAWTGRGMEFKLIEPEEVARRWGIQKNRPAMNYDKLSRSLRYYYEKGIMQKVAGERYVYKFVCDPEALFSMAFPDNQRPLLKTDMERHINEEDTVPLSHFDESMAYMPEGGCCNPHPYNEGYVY
# ETV5, sequence (P41161 whole entry): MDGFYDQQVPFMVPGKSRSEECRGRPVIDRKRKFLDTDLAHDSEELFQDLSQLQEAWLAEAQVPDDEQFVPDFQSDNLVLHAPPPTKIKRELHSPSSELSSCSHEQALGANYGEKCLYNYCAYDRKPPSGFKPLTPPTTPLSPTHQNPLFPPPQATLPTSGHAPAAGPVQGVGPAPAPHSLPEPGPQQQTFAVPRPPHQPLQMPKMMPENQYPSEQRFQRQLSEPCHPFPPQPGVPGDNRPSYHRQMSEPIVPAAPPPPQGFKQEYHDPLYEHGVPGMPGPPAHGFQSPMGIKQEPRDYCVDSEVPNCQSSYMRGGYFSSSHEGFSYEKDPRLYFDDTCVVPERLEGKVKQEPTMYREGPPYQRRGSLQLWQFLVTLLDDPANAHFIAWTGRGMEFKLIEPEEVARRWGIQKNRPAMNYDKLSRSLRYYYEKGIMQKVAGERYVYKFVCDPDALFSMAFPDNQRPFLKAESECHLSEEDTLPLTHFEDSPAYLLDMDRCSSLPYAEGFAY
# HSF1, sequence (Q00613 whole entry): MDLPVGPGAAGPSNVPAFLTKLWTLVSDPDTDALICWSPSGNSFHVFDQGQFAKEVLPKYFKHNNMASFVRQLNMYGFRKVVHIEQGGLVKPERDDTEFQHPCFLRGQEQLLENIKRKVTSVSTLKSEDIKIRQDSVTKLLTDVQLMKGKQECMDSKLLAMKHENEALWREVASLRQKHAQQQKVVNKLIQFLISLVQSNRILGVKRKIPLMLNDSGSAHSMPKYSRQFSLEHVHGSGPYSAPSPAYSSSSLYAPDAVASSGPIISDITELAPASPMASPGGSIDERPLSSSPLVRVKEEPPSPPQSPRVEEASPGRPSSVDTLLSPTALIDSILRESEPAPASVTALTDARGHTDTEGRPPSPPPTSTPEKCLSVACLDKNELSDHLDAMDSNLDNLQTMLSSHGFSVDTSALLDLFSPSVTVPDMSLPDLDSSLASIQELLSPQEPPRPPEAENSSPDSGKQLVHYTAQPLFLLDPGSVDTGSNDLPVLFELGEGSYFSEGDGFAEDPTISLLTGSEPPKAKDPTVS
# CRX, sequence (O43186 whole entry): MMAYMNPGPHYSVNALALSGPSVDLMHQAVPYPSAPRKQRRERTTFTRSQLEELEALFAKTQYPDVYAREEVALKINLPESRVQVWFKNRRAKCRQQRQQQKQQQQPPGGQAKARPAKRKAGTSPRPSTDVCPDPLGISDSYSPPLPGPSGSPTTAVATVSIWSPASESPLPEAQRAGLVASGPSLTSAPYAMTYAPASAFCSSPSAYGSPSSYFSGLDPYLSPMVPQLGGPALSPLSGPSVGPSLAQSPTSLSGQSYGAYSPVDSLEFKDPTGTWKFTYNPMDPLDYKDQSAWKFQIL
sequence,measurement,setting,value
TTCCTT,binding signal,FEV,"1.76 fold enrichment (6-mer frequency, TF over GST control)"
same,binding signal,ETV5,"2 fold enrichment (6-mer frequency, TF over GST control)"
same,binding signal,HSF1,"1.61 fold enrichment (6-mer frequency, TF over GST control)"
same,binding signal,SPIC,"1.99 fold enrichment (6-mer frequency, TF over GST control)"
same,binding signal,ELF4,"1.79 fold enrichment (6-mer frequency, TF over GST control)"
same,binding signal,ELK4,"1.75 fold enrichment (6-mer frequency, TF over GST control)"
same,binding signal,ETV2,"1.79 fold enrichment (6-mer frequency, TF over GST control)"
same,binding signal,ELF3,"1.76 fold enrichment (6-mer frequency, TF over GST control)"
same,binding signal,CRX,"1.33 fold enrichment (6-mer frequency, TF over GST control)"
same,binding signal,ETV1,"2.04 fold enrichment (6-mer frequency, TF over GST control)"
same,binding signal,ERF,"1.77 fold enrichment (6-mer frequency, TF over GST control)"
same,binding signal,ETV3L,"1.91 fold enrichment (6-mer frequency, TF over GST control)"
same,binding signal,ETS2,"1.94 fold enrichment (6-mer frequency, TF over GST control)"
same,binding signal,SPDEF,"1.77 fold enrichment (6-mer frequency, TF over GST control)"
same,binding signal,ETV7,"1.92 fold enrichment (6-mer frequency, TF over GST control)"
same,binding signal,ELF5,"3.67 fold enrichment (6-mer frequency, TF over GST control)"
same,binding signal,ETV3,"2.13 fold enrichment (6-mer frequency, TF over GST control)"
same,binding signal,ETV6,"2.1 fold enrichment (6-mer frequency, TF over GST control)"
